# sEH inhibitor = soluble epoxide hydrolase inhibitors, primary screen, biochemical, human sEH; Bifunctional epoxide hydrolase 2 (Homo sapiens), P34913; inhibition, % at 2 µM; recombinant human sEH enzymatic activity assay; AID 707, 2007; 91,000 compounds, 0.34% hits; in the data active = inhibition above about 80%
# MRP1 act = H69AR viability gain despite doxorubicin, primary screen, MRP-1 activator project, H69AR cells, CellTiter-Glo. viability rescue. viability increase, % at 10 µM. 140,000 compounds, 0.61% hits;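 active = viability gain under doxorubicin at or above a set limit, the compound median plus 3 SD, cut at about 4.7% in these data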;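 also: MRP-1 overexpressing cells given doxorubicin 25 µM after compound pretreatment; 18-22 h compound pretreatment then 72 h with doxorubicin before readout; 0% = doxorubicin-only wells and 100% = vehicle-treated cells without doxorubicin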
# sEH act = soluble epoxide hydrolase activators, primary screen, biochemical, human sEH; Bifunctional epoxide hydrolase 2 (Homo sapiens), P34913; purified human sEH enzymatic activity, activator screen; activation, % at 2 µM; 91,000 compounds, 0.04% hits; in the data active = activation above about 37%
# MRP resist rev = reversal of MRP1-mediated doxorubicin resistance, primary screen, H69AR cells, doxorubicin co-treatment; H69AR cells + 2 uM doxorubicin, CellTiter-Glo, 72 h; 85,000 compounds, 0.04% hits; AID 602, 2007; differential viability (reversal), % at 10 µM;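 active = viability drop by adding the cancer drug above about 55%, with treated viability meeting a 40% cutoff, limit read from the data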;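 also: viability without doxorubicin minus viability with 2 µM doxorubicin for each compound; larger differential means the compound sensitizes cells more to doxorubicin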
# Numbers without * were called inactive; / = no result given. In the library only some 0.76% were active in any assay of this set; here they are far more common.
SMILES,sEH inhibitor,MRP1 act,sEH act,MRP resist rev
c1ccc2cc3cc4ccccc4cc3cc2c1,/,/,/,-6
Cc1ccc(CN2C(=O)NC(=O)C3(Cc4c(nc5ccccn5c4=O)N4CCCCCC43)C2=O)cc1 (stereo not given),6,8.8*,-5,-35
Fc1ccc(Cn2nnnc2C(c2ccc(F)cc2)N2CC=C(c3ccc(F)cc3)CC2)cc1 (stereo not given),/,1,/,/
O=C(Nc1cccc(Cl)c1)c1c(O)c2c(n(Cc3ccccc3)c1=O)CCCC2,/,5.6*,/,/
COc1ccc(C)cc1NC(=O)c1c(C)nn(Cc2ccccc2)c1Cl,/,4.8*,/,/
CSC1=NP(=S)(SC)N2CCCC2=C1C#N (stereo not given),0,29*,1,-10
Cc1cccc(N/N=C(\C(N)=O)C2=NC(C)(C)Cc3ccccc32)c1,/,-3,/,/
CC(=O)NC(C)Cc1ccccc1 (stereo not given),8,-1,-8,-22
O=C(Nc1cccc(Cl)c1)c1c(O)c2c(n(Cc3ccco3)c1=O)CCCC2,/,/,/,-5
CC(Cc1ccccc1)NC(=O)NC(C)Cc1ccccc1 (stereo not given),98*,-1,-98,-6

# Assay outcomes deposited in PubChem BioAssay by several laboratories.
